This passage reports binding signal results from paper PMC7819943, “Rice protein-binding microarrays: a tool to detect cis-acting elements near promoter regions in rice”.

In all, about 39,000 sequences were measured (“fluorescence intensity (a.u.)”: median about 4,300, highest 2% from about 39,000 on). This excerpt belongs to a sample that is enriched for the highest values.

The assay addresses T1, OsSMF1 (Oryza sativa, UniProt Q6ZLB0 1-436).
T1 sequence: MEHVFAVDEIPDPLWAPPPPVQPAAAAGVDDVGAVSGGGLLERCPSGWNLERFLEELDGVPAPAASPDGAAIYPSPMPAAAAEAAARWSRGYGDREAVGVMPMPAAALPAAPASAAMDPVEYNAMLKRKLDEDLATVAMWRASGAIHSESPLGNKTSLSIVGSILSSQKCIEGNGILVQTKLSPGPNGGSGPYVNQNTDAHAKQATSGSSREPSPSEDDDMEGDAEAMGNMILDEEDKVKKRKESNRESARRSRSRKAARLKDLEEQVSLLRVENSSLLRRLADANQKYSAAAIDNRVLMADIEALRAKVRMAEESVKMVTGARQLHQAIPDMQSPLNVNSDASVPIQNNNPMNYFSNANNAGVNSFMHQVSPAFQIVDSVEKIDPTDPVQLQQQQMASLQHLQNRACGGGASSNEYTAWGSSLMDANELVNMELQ
Briefly: protein-binding microarray (RPBM); PBS, 2% BSA, 51.3 ng/ul salmon testes DNA, 50 uM zinc acetate, 200 nM TF, 25 C, 1 h; high values mean tight binding. The settings on record: protein: recombinant; tags: N-terminal polyhistidine and DsRed monomer fusion (pET32a); chain copies: 2; label: CyDye5-dUTP incorporated in the synthesized complementary strand; 3' TTTTT single-stranded linker to array surface; dsDNA, one strand shown. Summed up:
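Ni–NTA purification followed expression in E. coli BL21-CodonPlus of transcription factors fused N-terminally to a polyhistidine tag and DsRed. At 200 nM in PBS with 2% BSA, salmon testes DNA and 50 µM zinc acetate, the protein was incubated for 1 h at 25 °C with a custom Agilent array that had been primer-extended with Cy5-dUTP and blocked with 2% BSA. After washing, the array was read on an Axon 4000B scanner. The binding signal is per-feature fluorescence intensity in arbitrary units.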
As for “GTCGCGCGCTTGGTGGCTTGCAAGAACCAGCTCCACCGCGCGGAGTCACCTAGTGCAG”, the binding signal is 3300 fluorescence intensity (a.u.).
To “ACCCACACACCCACACCCACACGTCAAAGACCCACGGTTTCGGAGTCACCTAGTGCAG” belongs 3160 fluorescence intensity (a.u.); to “CTCCTCTCCGATGAAGACCTGCCACCGGTCTGAACCATCTCGGAGTCACCTAGTGCAG”, 64300 fluorescence intensity (a.u.).
For “GCGCCGCTCCGTGTCCCTCCCAATCCGAACCGTTTCGCGCCGGAGTCACCTAGTGCAG” the value was 3500 fluorescence intensity (a.u.).
To “GCGGCGCGACAGCGACAAAGCGCACGCGCGCGGCGAGCTGCGGAGTCACCTAGTGCAG” belongs 30800 fluorescence intensity (a.u.); to “AGCGGTTTCGCTGACGTGGCGGTTAGGTGGCATTTGAATTCGGAGTCACCTAGTGCAG”, 23800 fluorescence intensity (a.u.); to “AAAGCCGCACACGTGTTTCCCGCGACCGCGCCACGTCACCCGGAGTCACCTAGTGCAG”, 46700 fluorescence intensity (a.u.).
As for “GAACGATGACGGCGCGATGGCCGCCGCCGTGGCGCGGACGCGGAGTCACCTAGTGCAG”, the binding signal was 3210 fluorescence intensity (a.u.).
To “TCGTCGATGTCACCGCCACCACCGTCGTCATCGCTGCCTTCGGAGTCACCTAGTGCAG” belongs 3820 fluorescence intensity (a.u.).
To “CGGCGGCTTCTTGTTGGTGACGCCGCACGGCATGGTTGATCGGAGTCACCTAGTGCAG” belongs 5370 fluorescence intensity (a.u.); to “TATTAATTTCCAAATAAATTGCTATGTCAATGCCACGTCACGGAGTCACCTAGTGCAG”, 40900 fluorescence intensity (a.u.).
For “AGGACGAGACCCCATCCAACCACCCCAGCCACGTCAGCAACGGAGTCACCTAGTGCAG”, the binding signal is 34000 fluorescence intensity (a.u.).
For the sequence “CCAATTTGACGTGAAATGTTTAGATGATCTCTTGCCAGTACGGAGTCACCTAGTGCAG”, the binding signal was 3150 fluorescence intensity (a.u.).
To “CGCGATCCTGACAGTATATTCTATCTTTGACACAGTCTGACGGAGTCACCTAGTGCAG” belongs 3320 fluorescence intensity (a.u.); to “AGAAGTATTTCTGCGTCATTGTTGGAAATTATATTTCTAGCGGAGTCACCTAGTGCAG”, 3650 fluorescence intensity (a.u.); to “CTCTGGCGATGTGGCGTCTGGTCAAATTCATTGTCTCTACCGGAGTCACCTAGTGCAG”, 47900 fluorescence intensity (a.u.).
To “AACACACTAGTAATACGAATCTGAATATGGTACTAGGATACGGAGTCACCTAGTGCAG” belongs 64200 fluorescence intensity (a.u.).
For “TGTGTGCGTGTGTTGTGACTTATGATGTGTTTCTTAAGAACGGAGTCACCTAGTGCAG” the value was 4170 fluorescence intensity (a.u.).
With “TCTCTCTCTCTCTCGCCATCGTCACTGCGGCTGCTGCTGCCGGAGTCACCTAGTGCAG”, the binding signal was 3810 fluorescence intensity (a.u.).
For “ACCACCACCTCGGCATCTCCTCGTCCTCGAGCCCAATACTCGGAGTCACCTAGTGCAG” the value was 3660 fluorescence intensity (a.u.).
For “CTCGGCTGTTGCGCCTTCGTTTTGCACCGAGGCTGTGCTACGGAGTCACCTAGTGCAG” the value was 55500 fluorescence intensity (a.u.); for “ACCAGTGCGCCACTGCCAGCGCAGCACCCGCCCGGTTTAACGGAGTCACCTAGTGCAG”, 3240 fluorescence intensity (a.u.); for “GGCGTTCTGCCGCCTGGCGCCGCTCGTCACGTACGAGGACCGGAGTCACCTAGTGCAG”, 3350 fluorescence intensity (a.u.).
For “TATCCAAAATTTCATCCAACTCTTGTGGGAGAAACGGACACGGAGTCACCTAGTGCAG” the value was 39500 fluorescence intensity (a.u.); for “GCAGTCTTGTAGTCTCGTGCACCAATCGTCGCGCCGCGGCCGGAGTCACCTAGTGCAG”, 22300 fluorescence intensity (a.u.); for “TCAGCGAATTGGTACGTACCCTTGTACGTGTTGACGCCATCGGAGTCACCTAGTGCAG”, 3650 fluorescence intensity (a.u.).
For the sequence “GAGCCTTACCGGCTCAGACTTGGCATGACGTGGACGTACACGGAGTCACCTAGTGCAG”, the binding signal was 22500 fluorescence intensity (a.u.).
For “CTTCAGTCCCGGTTGGTAAGGCTCAGCCGGCCACGTGGCTCGGAGTCACCTAGTGCAG” the value was 17200 fluorescence intensity (a.u.); for “GAGATTTGATGACTGGGATGCCACATGGACACCACGACAGCGGAGTCACCTAGTGCAG”, 13300 fluorescence intensity (a.u.); for “TGATTGTTTAACCAAAATATATGCAATTGACTAAGCAAAACGGAGTCACCTAGTGCAG”, 3220 fluorescence intensity (a.u.).
With “TGGGTTGAATATGAGCTTGAATATTGGTGGAGTGATACATCGGAGTCACCTAGTGCAG”, the binding signal was 3240 fluorescence intensity (a.u.).
As for “ATGGGGTGGATGCGTCAGAATTTACATAGGCACGGAACGTCGGAGTCACCTAGTGCAG”, the binding signal was 5800 fluorescence intensity (a.u.).
“CAAGTACCCAACCCGCGTCGTCATCGTCGTCTTCCTACTTCGGAGTCACCTAGTGCAG”: the binding signal is 5510 fluorescence intensity (a.u.).
Consider “ACCCATTTTCAGTGGCAGGGTTATTGACACCACACTCACACGGAGTCACCTAGTGCAG”, for which the binding signal is 3140 fluorescence intensity (a.u.).
For “CCATCCACCATTCACTTTCCCACCTACCTCCACTATTTATCGGAGTCACCTAGTGCAG”, the binding signal is 3430 fluorescence intensity (a.u.).
For “TATAAATTTGGACACATATATGAAACACATATATTGATCCCGGAGTCACCTAGTGCAG” the value was 30400 fluorescence intensity (a.u.).
To “TCAGAGAGCTGACAGCGTGTTCAGGCCGTTCGATTTTGGTCGGAGTCACCTAGTGCAG” belongs 5030 fluorescence intensity (a.u.); to “CGGTGCGAGGTACTACGTCAAGGCGTACGAGGCCAGGTACCGGAGTCACCTAGTGCAG”, 3140 fluorescence intensity (a.u.); to “CCCGGGCCTCGCCGCGCCGCGCCACGCCACGCCTCCGCCCCGGAGTCACCTAGTGCAG”, 7580 fluorescence intensity (a.u.).
For “CACACCCTTACTGTAGCTATCACTGCACAAAGCCAAAACCCGGAGTCACCTAGTGCAG” the value was 43600 fluorescence intensity (a.u.); for “AGAGGAGCATCTTCTCGCCTGAGATTCCGTCGACGCCATTCGGAGTCACCTAGTGCAG”, 3540 fluorescence intensity (a.u.); for “CTTAAAGCAGTTTGACTTTGACCAAAGTCAAAACGTCTTACGGAGTCACCTAGTGCAG”, 40600 fluorescence intensity (a.u.).
For the sequence “CCTCTGGCATCCATTATTGAGTTTATTAATCCTCCATCCTCGGAGTCACCTAGTGCAG”, the binding signal was 26300 fluorescence intensity (a.u.).
To “TGCCAAATGTTGAAACACTTACAGTAGCATCTAATGAAGTCGGAGTCACCTAGTGCAG” belongs 16000 fluorescence intensity (a.u.); to “TAAACAGGGCCCTACTGTCATCACGTCGATGTTGAGTTTACGGAGTCACCTAGTGCAG”, 4070 fluorescence intensity (a.u.); to “TCCAGCTCTGAATTTCACTCTGCATGCATAAGTTGCAGGACGGAGTCACCTAGTGCAG”, 48100 fluorescence intensity (a.u.).
